Laboratory results from PubChem BioAssay.

test system: Lefty1; test: Lefty1 protein binding to printed compounds – biochemical, small-molecule microarray, 635/667 nm fluorescence, primary screen (AID 1139); settings: fluorescence 635/667, higher = more signal

| SMILES | composite z-score |
| --- | --- |
| Cc1ccc(S[C@]2(C(=O)NCCCN(C)C)CC(=O)N(C3CCCCC3)[C@@H]2c2ccc(CO)cc2I)cc1 | -0.695 |
| O=C1C2C=CC(C(O)C#Cc3ccccc3)N(Nc3ccccc3)C2C(=O)N1c1ccccc1 (configuration not stated) | -0.67 |
| O=C1NC(=O)C2C1C=CC(C(O)C=Cc1ccc([N+](=O)[O-])cc1)N2Nc1ccccn1 (configuration not stated) | 0.509 |
| Cc1ccc(S(=O)(=O)N[C@H]2COC(=O)CC=C[C@H](C)COC(=O)N[C@@H](C)C(=O)CC=C[C@@H]2C)cc1 | 1.65 |
| Cc1ccc(N2C(=O)c3ccccc3[C@](C)(C(=O)NCC(C)C)[C@@H]2c2ccc(CO)cc2)nc1 | -0.589 |
| O=C1C2C=CC(C(O)c3ccccc3)N(n3cnnc3)C2C(=O)N1Cc1ccccc1 (configuration not stated) | -0.497 |
| COc1cc([C@@H]2N[C@H](C(=O)O)Cc3c2[nH]c2ccccc32)cc(OC)c1OC | 0.531 |
| C=CCNC(=O)[C@H]1[C@@H]2C(=O)O[C@@H](c3ccccc3)[C@@H](c3ccccc3)N2[C@@H](c2ccc(O)cc2)[C@]12C(=O)Nc1ccc(C#CCNC(N)=O)cc12 | -0.886 |
| CCC#CCN(Cc1ccccc1Br)[C@H](/C=C/c1ccccc1)[C@@H](O)Cc1ccccc1 | -0.978 |
| CCCC=C(CCC)[C@@H](NC(=O)c1ccccc1)c1ccccc1 | -0.614 |
| CO[C@H]1O[C@H](CO)[C@@H](OC(=O)CCc2ccccc2)[C@@H]2OC(=O)[C@H](Cc3cccc(Br)c3)C/C=C/C[C@@H](Cc3cccc(Br)c3)C(=O)O[C@@H]12 | -0.752 |
| C=CCC(OC(C)=O)[C@@H]1[C@@H](N(Cc2cccc3ccccc23)C(=O)c2ccc(C)cc2)c2cc(OCCCO)ccc2N1C(=O)c1ccc(-c2ccccc2)cc1 (some centres not stated) | -0.0451 |
